# Results reported in PubChem BioAssay (NCI).
# “And” between values parts separate entries of the source, which are not always exact repeats. Equal entries are not always repeated. The panel holds about 83,000 compounds, 20% with a hit somewhere; the sample as a whole holds those more often.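 A percent growth of 40 corresponds to 60% growth inhibition; 0 means no net growth; -100 means all cells died. Active threshold: below 10.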 Values without a mark were called inactive. The source made the active and inactive calls.
# Test system: MDA-MB-468 breast
# Assay: NCI-60 one-dose screen, 48 h (100 = growth as untreated, 0 = no growth, -100 = all killed)
# Settings: 10 µM unless noted
row,Compound,growth
1,CCCCCCCCCCCCOC(=N)N(C)C,104%
2,CC(C)(C)c1ccc(-c2nnc(-c3nc4ccccc4nc3Cl)o2)cc1,7.12% (active)
3,CC(=O)c1c(C)[nH]c(-c2nc3ccc(N4CCN(C)CC4)cc3[nH]2)c1-c1ccc(OCC2CCOCC2)cc1,11.4%
4,COc1cc(C2C=C(C)N=C3SC=CN32)cc(OC)c1OC (configuration not stated),97.5%
5,O=C1C(Nc2ccc(Br)cc2)=C(I)C(=O)c2ncccc21,-81.4% (active)
6,CC(C)c1cc(CNc2nc(Nc3cc(C4CC4)[nH]n3)cc(N3CCN(C)CC3)n2)on1,-34.8% (active)
7,COc1ccc(C(=O)C(=O)c2ccccc2)cc1,101%
8,CCCCN1CCN(c2ccc3nc(-c4ccc5nc(-c6cc(OC)c(OC)c(OC)c6)[nH]c5c4)[nH]c3c2)CC1,45.7%
9,O=C(CCl)N1c2ccccc2Oc2ccc3ccccc3c21,-72.5% (active)
10,O=C(Nc1ccccc1)Oc1c(Cl)c(Cl)c(Cl)c(Cl)c1Cl,116% and 98.8%
11,COc1cc(CNCCCN2C(=O)c3ccc4c5c(ccc(c35)C2=O)C(=O)N(CCCNCc2cc(OC)c(OC)c(OC)c2)C4=O)cc(OC)c1OC,-93.3% (active)
12,COc1ccc2cc(Cn3cc[n+](Cc4ccc5ccccc5c4)c3)ccc2c1,-22.9% (active)
13,C=CCn1c(SCC(=O)Nc2ccc(C(=O)/C=C/c3ccc(OC)cc3)cc2)nnc1-c1ccccc1,93.9%
14,Cn1ccnc1C(=O)/C=C/c1ccc(C(=O)Nc2ccccc2F)cc1,22.3%
15,NC(=O)c1c(NC(=O)c2ccccc2)sc2c1CCC(=O)C2,-5.34% (active)
16,CC1/C=C/C=C/C=C/C=C/C=C/C=C/C=C/C(O[C@@H]2O[C@H](C)[C@H](O)[C@@H](O)[C@@H]2N)CC(O)C(C(=O)O)C(O)CC(=O)CC(O)CC(O)CC(O)CC(=O)CCCC(=O)CC(=O)OC1C(C)CC(C)C(O)CC(=O)c1ccc(N)cc1 (some centres not stated),-89.7% (active)
17,Cn1cc(-c2csc(-c3c[nH]c4ccc(F)cc34)n2)c2cnccc21,-49.6% (active)
18,CC(C)N(CCOC(=O)Nc1ccccc1Cl)C(C)C,104%
19,C=C1C(=O)O[C@H]2[C@H]1CC/C(CNC(=O)/C=C/c1ccc(Cl)cc1Cl)=C\CC[C@@]1(C)O[C@@H]21,-89.2% (active)

row,Compound,growth
1,O=C1CC(c2nc3ccccc3[nH]2)CN1C1CCCCC1 (configuration not stated),110%
2,CC/C(Cc1ccccc1)=C(\c1ccc(OCCCN(C)C)cc1)c1ccc(OC(=O)NCc2ccccc2)cc1,56.8%
3,Oc1ccc(CCC2CCNc3ccccc32)cc1 (configuration not stated),46.8%
4,Cc1cc2c(c(C)c1Cl)C(=O)/C(=C/c1cccc([N+](=O)[O-])c1)O2,92.2%
5,CCCc1cc2cc(-n3nc(C)c4c3CC(C)(C)CC4=O)cc(NC3CCC(O)CC3)c2c(=O)[nH]1 (configuration not stated),-0.951% (active)
6,CC(=O)OC[C@H](O)[C@@]1(O)CC[C@H]2[C@@H]3CCC4=CC(=O)CC[C@]4(C)[C@H]3[C@@H](O)C[C@@]21C,112%
7,FC(F)(F)c1ccc(Cn2cc(CSc3nc4ccccc4s3)nn2)cc1,98.7%
8,Cn1cc(-c2nnc(N)nc2-c2c[nH]c3ccc(F)cc23)c2cc(Br)ccc21,-33.4% (active)
9,COc1ccc(-c2nc3c(c(-c4ccccc4)nn3-c3ccccc3)c(-c3ccc(N4CCOCC4)cc3)c2C#N)cc1,97.8%
10,OC1(c2ccccc2)c2ccccc2N(c2ccccc2)c2ccc(Cl)cc21 (configuration not stated),-75.3% (active)
11,O=[n+]1ccn([O-])c2ccccc21,86.9%
12,CCCC(=O)OCC1OC(n2cnc3c(=S)nc(N)[nH]c32)C(OC(=O)CCC)C1OC(=O)CCC (configuration not stated),47.7%
13,CCN(CC)CCn1nc2c3c(cccc3c1=O)-c1ccccc1-2,25.9%
14,CCCCCCCCn1ccc2cc(NC(=O)CN3CCN(c4nc(C)cc(N5CCCCC5)n4)CC3)ccc21,73.2%
15,COc1ccc(C2=NN(c3nc(-c4ccc(OC)cc4)c(C#N)c(=O)n3C)C(=O)CC2)cc1,96.2%
16,Cc1[nH]c(N=Nc2ccccc2)nc1N=Nc1ccccc1,24.1%
17,NC(C(=O)O)C(O)c1ccco1 (configuration not stated),102%
18,O=C1NN(C(=O)c2ccc(Cl)cc2)C(c2ccccc2)=N/C1=C\c1cn(-c2ccccc2)nc1-c1ccccc1,81.9%
